The values that follow come from the supplement of paper PMC10849652.

Common to all, as to experiment: log2 fold change, soluble protein after heating vs DMSO (PISA); higher = thermal stabilisation; K562 cells, 10 uM, 30 min; active = over 0.2 and 3.5 SD of the protein, either way, in both replicates (recomputed)
Compound in test [1]: CC1=C(C=C(C=C1)NC(=O)C2=CC(=CC=C2)C(C)(C)C#N)NC3=CC4=C(C=C3)N=CN(C4=O)C
In outline:
(§1)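 K562 cells (2×10^6 cells/mL) were treated with 10 μM compound for 30 min, and aliquots were heated for 3 min over 48°C-58°C. Pooled aliquots were extracted in PBS with 0.5% NP-40 at 4°C, and the supernatant after 21,000xg for 90 min was measured by TMTpro 16plex LC-MS/MS with channel sums equalised. Reported thermal stability, relative to control samples and from duplicates, is a log2 fold change.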

Compound in test [2]: CC1=C(C=C(C=C1)NC(=O)C2=CC(=CC=C2)N(C)C)NC(=O)C3=CC=C(C=C3)O
The procedure, abridged:
as §1

Compound in test [3]: CC1=CC=C(C=C1)SC2=C3C=C(SC3=CN=C2)C(=O)N
In outline: as §1

Compound in test [4]: CC1=NC(=CC=C1)C2=C(N=C(N2)C(C)(C)C)C3=CC4=NC=CN=C4C=C3
The procedure, abridged: as §1

Compound in the next test: CCCCN(Cc1ccc(C(=O)NO)cc1)C(=O)Nc1ccccc1 [Nexturastat A]
The procedure, abridged:
as §1

Compound in the next test: CCCS(=O)(=O)Nc1ccc(F)c(C(=O)c2c[nH]c3ncc(-c4ccc(Cl)cc4)cc23)c1F [vemurafenib]
In outline:
as §1

Compound in test [5]: CCCS(=O)(=O)Nc1ccc(F)c(C(=O)c2c[nH]c3ncc(Cl)cc23)c1F
The procedure, abridged:
as §1

Compound in test [6]: CCCc1cc(C)[nH]c(=O)c1CNC(=O)c1cc(-c2ccnc(N3CCN(C)CC3)c2)cc2c1cnn2C(C)C
The procedure, abridged: as §1

Compound in the next test: CCN(CC)Cc1ccc2cc(COC(=O)Nc3ccc(C(=O)NO)cc3)ccc2c1 [givinostat]
The procedure, abridged: as §1

Compound in a further test: CCN(CCCOc1ccc2c(Nc3cc(CC(=O)Nc4cccc(F)c4)[nH]n3)ncnc2c1)CCOP(=O)(O)O [barasertib]
In outline: as §1

About 7,900 targets were measured; listed, in parts, are those with a hit and a random draw of the rest. About 0.6% of all pairs of compound and target were hits. Unmarked numbers belong to inactive results.

Sequence of UniProt O60488 (O60488 whole entry, looked up): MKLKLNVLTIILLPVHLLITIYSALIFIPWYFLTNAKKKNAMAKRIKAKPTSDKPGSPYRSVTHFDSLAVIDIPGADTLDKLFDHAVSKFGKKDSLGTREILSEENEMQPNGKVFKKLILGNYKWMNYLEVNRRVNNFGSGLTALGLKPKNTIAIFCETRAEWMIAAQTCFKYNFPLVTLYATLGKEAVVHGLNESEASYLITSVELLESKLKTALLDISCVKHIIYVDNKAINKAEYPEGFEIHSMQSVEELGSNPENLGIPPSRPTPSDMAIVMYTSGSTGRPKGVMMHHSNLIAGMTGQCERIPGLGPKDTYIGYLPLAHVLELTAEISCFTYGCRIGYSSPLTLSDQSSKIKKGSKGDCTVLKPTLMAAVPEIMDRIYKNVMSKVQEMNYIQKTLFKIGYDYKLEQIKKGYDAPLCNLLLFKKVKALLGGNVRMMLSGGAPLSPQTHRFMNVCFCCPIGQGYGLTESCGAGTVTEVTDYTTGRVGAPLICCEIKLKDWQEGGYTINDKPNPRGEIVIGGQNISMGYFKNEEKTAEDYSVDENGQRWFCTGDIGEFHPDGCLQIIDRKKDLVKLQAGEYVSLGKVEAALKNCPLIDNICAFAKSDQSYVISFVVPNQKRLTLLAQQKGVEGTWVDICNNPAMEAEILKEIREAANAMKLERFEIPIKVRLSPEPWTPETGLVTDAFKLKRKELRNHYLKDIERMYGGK
Sequence of UniProt Q9NQ11 (Q9NQ11 whole entry, looked up): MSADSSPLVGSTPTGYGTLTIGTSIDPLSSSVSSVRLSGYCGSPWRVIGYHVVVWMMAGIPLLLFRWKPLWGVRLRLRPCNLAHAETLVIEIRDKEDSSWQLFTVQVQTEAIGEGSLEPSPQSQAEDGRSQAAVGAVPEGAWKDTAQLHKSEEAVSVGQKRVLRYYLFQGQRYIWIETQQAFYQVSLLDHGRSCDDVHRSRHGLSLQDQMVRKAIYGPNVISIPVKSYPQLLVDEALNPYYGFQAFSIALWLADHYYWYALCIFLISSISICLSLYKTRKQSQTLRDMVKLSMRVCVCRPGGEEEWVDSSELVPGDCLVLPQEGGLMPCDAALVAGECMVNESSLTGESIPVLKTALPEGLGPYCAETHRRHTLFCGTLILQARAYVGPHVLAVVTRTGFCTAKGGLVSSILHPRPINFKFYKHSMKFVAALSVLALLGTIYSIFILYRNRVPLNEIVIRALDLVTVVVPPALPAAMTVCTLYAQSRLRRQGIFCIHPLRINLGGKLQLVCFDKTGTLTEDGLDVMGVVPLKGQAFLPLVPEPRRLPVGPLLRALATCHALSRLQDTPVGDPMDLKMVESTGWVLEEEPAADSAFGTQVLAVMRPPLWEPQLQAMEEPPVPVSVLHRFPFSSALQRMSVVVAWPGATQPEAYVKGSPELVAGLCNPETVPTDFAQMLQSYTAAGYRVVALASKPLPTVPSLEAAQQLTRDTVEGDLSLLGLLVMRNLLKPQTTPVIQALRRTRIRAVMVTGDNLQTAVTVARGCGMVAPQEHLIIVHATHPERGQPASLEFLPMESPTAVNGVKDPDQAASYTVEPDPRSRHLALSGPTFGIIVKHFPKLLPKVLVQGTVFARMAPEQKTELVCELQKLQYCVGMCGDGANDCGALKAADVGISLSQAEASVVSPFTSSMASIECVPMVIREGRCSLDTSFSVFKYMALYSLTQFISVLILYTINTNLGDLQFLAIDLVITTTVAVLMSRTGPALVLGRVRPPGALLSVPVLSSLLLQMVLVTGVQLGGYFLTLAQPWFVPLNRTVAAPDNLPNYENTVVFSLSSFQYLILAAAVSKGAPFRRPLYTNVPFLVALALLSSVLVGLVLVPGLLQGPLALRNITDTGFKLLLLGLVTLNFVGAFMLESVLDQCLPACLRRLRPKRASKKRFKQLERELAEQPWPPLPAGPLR
Sequence of UniProt P08758 (P08758 whole entry, looked up): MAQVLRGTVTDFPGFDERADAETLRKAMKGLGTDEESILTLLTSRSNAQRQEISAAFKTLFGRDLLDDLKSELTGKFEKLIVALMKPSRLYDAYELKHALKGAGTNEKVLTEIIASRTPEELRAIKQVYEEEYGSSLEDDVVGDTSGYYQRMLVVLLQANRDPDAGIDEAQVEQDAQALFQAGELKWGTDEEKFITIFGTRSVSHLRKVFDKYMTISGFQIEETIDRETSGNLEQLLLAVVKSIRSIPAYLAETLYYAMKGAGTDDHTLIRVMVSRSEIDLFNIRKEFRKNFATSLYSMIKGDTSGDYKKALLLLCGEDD
Sequence of UniProt P15291 (P15291 whole entry, looked up): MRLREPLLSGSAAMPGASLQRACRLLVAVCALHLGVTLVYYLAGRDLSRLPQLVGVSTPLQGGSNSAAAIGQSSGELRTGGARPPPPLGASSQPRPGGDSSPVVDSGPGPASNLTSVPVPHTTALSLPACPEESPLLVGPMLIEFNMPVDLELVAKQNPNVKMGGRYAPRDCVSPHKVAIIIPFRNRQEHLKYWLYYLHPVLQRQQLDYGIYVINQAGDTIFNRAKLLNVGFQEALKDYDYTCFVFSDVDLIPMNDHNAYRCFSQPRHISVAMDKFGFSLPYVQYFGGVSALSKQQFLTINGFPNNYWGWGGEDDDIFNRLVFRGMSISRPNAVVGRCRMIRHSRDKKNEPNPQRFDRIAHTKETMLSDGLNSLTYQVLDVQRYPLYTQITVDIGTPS
Sequence of UniProt Q96GS6 (Q96GS6 whole entry, looked up): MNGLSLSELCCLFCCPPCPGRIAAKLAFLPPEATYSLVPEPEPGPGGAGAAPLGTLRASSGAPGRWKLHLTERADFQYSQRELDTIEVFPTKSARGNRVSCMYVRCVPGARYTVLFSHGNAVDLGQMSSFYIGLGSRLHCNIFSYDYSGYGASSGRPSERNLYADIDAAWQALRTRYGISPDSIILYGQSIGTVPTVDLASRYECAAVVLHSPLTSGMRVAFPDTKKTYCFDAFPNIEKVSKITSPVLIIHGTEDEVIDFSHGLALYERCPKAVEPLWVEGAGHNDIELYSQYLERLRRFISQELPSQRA
Sequence of UniProt Q9BTE6 (Q9BTE6 whole entry, looked up): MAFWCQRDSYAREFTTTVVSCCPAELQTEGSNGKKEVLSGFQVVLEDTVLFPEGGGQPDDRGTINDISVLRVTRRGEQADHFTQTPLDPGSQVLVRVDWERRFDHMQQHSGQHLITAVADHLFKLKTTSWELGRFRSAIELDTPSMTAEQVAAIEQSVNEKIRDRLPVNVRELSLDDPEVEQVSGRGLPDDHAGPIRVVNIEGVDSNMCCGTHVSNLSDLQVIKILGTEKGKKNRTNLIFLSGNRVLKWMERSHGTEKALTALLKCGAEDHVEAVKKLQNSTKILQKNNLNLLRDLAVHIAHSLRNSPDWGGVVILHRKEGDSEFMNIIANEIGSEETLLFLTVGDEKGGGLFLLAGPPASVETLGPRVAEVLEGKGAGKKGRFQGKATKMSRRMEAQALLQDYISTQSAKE
Sequence of UniProt P11766 (P11766 whole entry, looked up): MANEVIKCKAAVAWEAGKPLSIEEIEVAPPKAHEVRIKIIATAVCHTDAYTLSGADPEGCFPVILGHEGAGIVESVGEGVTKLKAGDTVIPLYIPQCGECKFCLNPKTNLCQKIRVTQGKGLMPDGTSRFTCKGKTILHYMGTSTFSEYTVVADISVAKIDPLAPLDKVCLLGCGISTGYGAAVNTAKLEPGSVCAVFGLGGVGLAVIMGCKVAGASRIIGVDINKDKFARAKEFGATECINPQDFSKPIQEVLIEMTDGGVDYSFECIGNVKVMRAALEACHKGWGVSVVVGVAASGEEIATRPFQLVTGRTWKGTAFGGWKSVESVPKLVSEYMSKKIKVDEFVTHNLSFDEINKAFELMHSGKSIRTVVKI
Sequence of UniProt Q16864 (Q16864 whole entry, looked up): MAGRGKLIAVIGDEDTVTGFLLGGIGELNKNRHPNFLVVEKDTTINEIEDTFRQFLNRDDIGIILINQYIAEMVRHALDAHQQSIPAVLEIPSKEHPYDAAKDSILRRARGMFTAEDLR
Sequence of UniProt P40616 (P40616 whole entry, looked up): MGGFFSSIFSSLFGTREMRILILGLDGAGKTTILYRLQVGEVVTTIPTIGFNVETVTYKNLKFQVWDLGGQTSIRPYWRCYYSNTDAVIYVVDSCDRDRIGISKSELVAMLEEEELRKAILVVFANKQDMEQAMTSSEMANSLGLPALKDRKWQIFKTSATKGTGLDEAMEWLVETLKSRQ
Sequence of UniProt Q9Y6H3 (Q9Y6H3 whole entry, looked up): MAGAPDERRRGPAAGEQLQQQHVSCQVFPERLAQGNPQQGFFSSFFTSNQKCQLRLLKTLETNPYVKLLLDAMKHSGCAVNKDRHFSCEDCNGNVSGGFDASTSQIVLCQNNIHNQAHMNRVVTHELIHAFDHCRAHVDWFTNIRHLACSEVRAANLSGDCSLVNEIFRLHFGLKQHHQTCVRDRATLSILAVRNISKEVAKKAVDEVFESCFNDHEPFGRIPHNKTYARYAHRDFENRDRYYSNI
Sequence of UniProt P56211 (P56211 whole entry, looked up): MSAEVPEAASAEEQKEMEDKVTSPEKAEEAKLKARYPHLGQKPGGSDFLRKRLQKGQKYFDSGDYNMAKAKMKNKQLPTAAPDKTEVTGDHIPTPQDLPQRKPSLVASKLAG
Sequence of UniProt Q86WA6 (Q86WA6 whole entry, looked up): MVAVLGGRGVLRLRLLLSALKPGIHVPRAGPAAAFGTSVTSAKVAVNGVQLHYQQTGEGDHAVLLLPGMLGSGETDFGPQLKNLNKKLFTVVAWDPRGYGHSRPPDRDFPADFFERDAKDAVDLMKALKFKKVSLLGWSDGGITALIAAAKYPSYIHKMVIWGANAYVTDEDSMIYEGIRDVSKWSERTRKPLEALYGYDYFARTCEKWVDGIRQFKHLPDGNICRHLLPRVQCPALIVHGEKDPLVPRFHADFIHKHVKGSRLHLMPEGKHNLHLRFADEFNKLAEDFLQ

As for ATP23 (UniProt Q9Y6H3), the log2 fold change in [1] was 0.027; in [2] it was -0.013; in test [3], 0.122; in test [4], 0.058; with Nexturastat A, -0.172; with vemurafenib, 0.021. Moreover, the log2 fold change in test [5] was -0.039; in test [6], -0.031; with givinostat, -0.012; with barasertib, -0.049.
As for ATP2A3 isoform 2 (UniProt Q93084), the log2 fold change in test [1] is -0.024; in test [2], -0.001; in test [3], -0.013; in [4] it was 0.004; with Nexturastat A, 0; with vemurafenib it was -0.004. For the same target, the log2 fold change in test [5] is 0.032; in test [6], 0.042; in the test with givinostat it was -0.01; with barasertib, 0.011.
In the case of ATP13A2 (UniProt Q9NQ11), the log2 fold change in [1] was 0.017; in test [2], 0.009; in test [3] it was 0.035; in test [4], 0.055; with Nexturastat A, 0.001; in the test with vemurafenib it was 0.085. Also, the log2 fold change in test [5] was -0.037; in [6], 0.014; in the test with givinostat, -0.044; with barasertib, -0.052.
As to ARL1 (UniProt P40616), the log2 fold change is 0.057 in test [1]; -0.012 in test [2]; 0.162 in test [3]; 0.054 in [4]; -0.119 in the test with Nexturastat A; 0.037 with vemurafenib. The log2 fold change in test [5] is 0.116; in test [6], 0.071; in the test with givinostat, 0.07; in the test with barasertib it was 0.007.
As to ADD3 (UniProt Q9UEY8), the log2 fold change in test [1] is 0.024; in test [2], 0.016; in [3] it was -0.015; in test [4], -0.003; with Nexturastat A it was 0.021; in the test with vemurafenib, -0.021. The log2 fold change in test [5] is 0.006; in [6], -0.013; with givinostat, -0.043; in the test with barasertib it was -0.01.
For AARSD1 isoform 3 (UniProt Q9BTE6), the log2 fold change was 0.016 in [1]; -0.04 in test [2]; -0.003 in test [3]; 0.034 in test [4]; -0.077 in the test with Nexturastat A; 0.003 in the test with vemurafenib. For the same target, the log2 fold change in test [5] was 0.122; in [6], 0.03; in the test with givinostat, -0.273 (active); in the test with barasertib it was 0.032.
Turning to ARPP19 (UniProt P56211), the log2 fold change is -0.012 in test [1]; 0.199 in [2]; 0.057 in test [3]; 0.125 in test [4]; -0.04 in the test with Nexturastat A; 0.041 with vemurafenib. For the same target, the log2 fold change in test [5] was 0.043; in [6], -0.106; in the test with givinostat, -0.003; in the test with barasertib, -0.012.
Turning to ANXA5 (UniProt P08758), the log2 fold change was 0.057 in [1]; -0.065 in test [2]; -0.01 in test [3]; 0.068 in test [4]; -0.116 with Nexturastat A; 0.07 in the test with vemurafenib. Besides, the log2 fold change is 0.071 in test [5], 0.039 in test [6], 0.033 with givinostat and 0.034 with barasertib.
As for AKAP8 (UniProt O43823), the log2 fold change in test [1] was -0.082; in test [2], 0.029; in test [3], -0.03; in test [4], -0.009; with Nexturastat A, 0.313 (active); in the test with vemurafenib, -0.062. Moreover, the log2 fold change in [5] is -0.05; in test [6] it was -0.034; in the test with givinostat, -0.027; with barasertib it was 0.024.
In the case of ADH5 (UniProt P11766), the log2 fold change in [1] was 0.004; in [2], 0.008; in test [3], 0.043; in test [4], 0.009; with Nexturastat A, -0.103; in the test with vemurafenib, -0.007. For the same target, the log2 fold change in test [5] was 0.008; in [6], -0.046; with givinostat, -0.01; in the test with barasertib, -0.023.
Take ABHD17A isoform 2 (UniProt Q96GS6): the log2 fold change in test [1] was -0.004; in test [2] it was -0.031; in [3], 0.035; in test [4], -0.068; with Nexturastat A, 0.034; with vemurafenib, -0.039. In addition, the log2 fold change is -0.032 in [5], -0.021 in [6], -0.313 with givinostat and 0.016 in the test with barasertib.
For ACSL4 (UniProt O60488), the log2 fold change in test [1] is 0.018; in test [2] it was -0.051; in test [3] it was 0.418 (active); in [4], -0.002; in the test with Nexturastat A, 0.233; with vemurafenib, 0.021. Besides, the log2 fold change in test [5] was 0.104; in [6], 0.053; in the test with givinostat it was 0.047; in the test with barasertib, 0.034.
As for B4GALT1 (UniProt P15291), the log2 fold change in test [1] is -0.009; in [2], -0.027; in test [3] it was 0.002; in test [4], -0.05; with Nexturastat A, -0.022; with vemurafenib it was 0.035. For the same target, the log2 fold change in [5] is 0.012; in test [6], -0.044; in the test with givinostat, -0.113; with barasertib, -0.01.
ATP6V1F isoform 2 (UniProt Q16864): the log2 fold change was -0.139 in [1]; 0.034 in test [2]; 0.011 in test [3]; 0.06 in test [4]; 0.146 in the test with Nexturastat A; 0.123 with vemurafenib. The log2 fold change in test [5] is -0.055; in test [6], 0.038; in the test with givinostat, -0.044; with barasertib it was 0.072.
Regarding BPHL (UniProt Q86WA6), the log2 fold change in test [1] is -0.037; in test [2], -0.031; in [3], -0.058; in [4], 0.017; in the test with Nexturastat A, -0.205; with vemurafenib, 0.004. The log2 fold change is -0.062 in test [5], 0.057 in test [6], 0.023 with givinostat and -0.006 with barasertib.
